# H9c2 protect – cardioprotection against H2O2-induced cell death, primary screen, uHTS, H9c2 cells, ATPLite luminescence; protection from H2O2 cell death, % at 20 µM; H9c2 cardiomyocytes, H2O2 injury protection, 2 h; actives 0.63% (n = 360,000); AID 588492, 2011;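 active means compounds giving at least 50% protection of heart cells from peroxide-induced death in the single-dose screen, raw or plate-pattern-corrected value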;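 further: 0% = DMSO wells with peroxide and 100% = DMSO wells without peroxide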
# PLCb3 inh – human PLC-beta3 inhibitors, primary screen, biochemical, fluorescence. 1-phosphatidylinositol 4,5-bisphosphate phosphodiesterase beta-3 (Homo sapiens), Q01970. inhibition, % at 12.2 µM. actives 0.18% (n = 370,000). Purified PLC-beta3, fluorogenic substrate; in the data active means inhibition above about 11%;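 further: 0% = median of compound wells on plate and 100% = full blocker control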
# FAS TE block – FAS thioesterase domain inhibitors, primary screen, biochemical, fluorescence intensity, uHTS. recombinant FAS-TE, OMFH fluorogenic substrate, fluorescence endpoint. AID 602261, 2012. inhibition, % at 15 µM. actives 0.67% (n = 360,000). Fatty acid synthase (Homo sapiens), P49327;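 active means compounds whose normalised, plate-corrected inhibition of enzyme fluorescence in the single-dose primary screen is 50% or more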;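 further: 0% = DMSO with enzyme and 100% = substrate without enzyme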
# PLC-gamma1 inh – PLC-gamma1 enzyme inhibitors, primary screen, biochemical, fluorescence, purified enzyme | 1-phosphatidylinositol 4,5-bisphosphate phosphodiesterase gamma-1 (Homo sapiens), P19174 | fluorogenic substrate | inhibition, % at 12.2 µM | actives 0.84% (n = 370,000)
# PLCgamma1 ctr – PLC-gamma1 enzyme inhibitors, counter-screen for PLC-beta3 inhibitor project, biochemical, fluorescence; actives 3.1% (n = 3,300); shares compounds with PLC-gamma1 inh; purified PLC-gamma1, fluorogenic substrate; inhibition, % at 12.3 µM; AID 743258, 2014
# PLCbeta3 conf – PLC-beta3 inhibitor confirmation, biochemical, fluorescence, purified enzyme; fluorogenic substrate fluorescence; inhibition, % at 12.3 µM; AID 743261, 2014; shares compounds with PLC-gamma1 inh; actives 1% (n = 3,300); in the data active means inhibition above about 11%
# Starred values were filed as active, the others as inactive; i = inactive; / = not tested or not shown; ! = not confirmed by another sample. In the library only some 2.2% were active in any assay of this set; here they are far more common. Unless noted, no stated cut-off is given here; in the data, active means inhibition above about 9.5%; inactive means the rest.
SMILES,H9c2 protect,PLCb3 inh,FAS TE block,PLC-gamma1 inh,PLCgamma1 ctr,PLCbeta3 conf
Cc1ccc(/C(N)=N/OC(=O)c2ccc(Cl)cc2Cl)cc1,-24,13*,10,6,-1,-1
Cc1ccc[n+](-c2nc3ccccc3nc2[N-]S(=O)(=O)c2ccccc2)c1,-5,-8,-5,-1,/,/
CCC(=O)N(C)C[C@@H]1[C@H](c2ccc(C3=CCCCC3)cc2)[C@H](CO)N1C(=O)CC,/,0,/,0,/,/
Cc1ccc(-c2cn3cccnc3n2)cc1NC(=O)c1ccc(Br)o1,12,i,2,i,/,/
O=C(COCc1ccccc1)NC1CCCCN(Cc2cccc(Cl)c2)C1=O (stereo unspecified),/,1,/,-1,/,/
C[C@H](CO)N1C[C@H](C)[C@@H](CN(C)S(C)(=O)=O)Oc2c(NC(=O)Nc3ccc(C(F)(F)F)cc3)cccc2C1=O,10,12*,24,8,-4,2
C[N+]1([O-])[C@@H]2Cc3cc4c(cc3[C@@H]1Cc1cc3c(cc12)OCO3)OCO4 (stereo partly specified),2,12*,-15,1,-2,-4
CCOC(=O)N1CCN(C(=O)c2ccc(CS(=O)Cc3ccccc3Cl)o2)CC1 (stereo unspecified),2,-6,-8,9.9*,-2,3
Cc1ccc(OCC(=O)Nc2sc3c(c2C#N)CC(C)(C)NC3(C)C)cc1,4,-51,-3,10*,-3,2
COCCCNC(=O)c1ccc(CS(=O)(=O)Cc2cccc(C)c2)o1,4,2,-10,1,/,/
O=C(COC(=O)c1ccc([N+](=O)[O-])cc1)NC1CCCC1,5,1,7,0,/,/
Cc1cnc(CNC(=O)c2ccc3sc([C@H]4C[C@H](O)[C@@H](CO)O4)nc3c2)cn1,4,9,-10,10*,-3,-35
Clc1ccccc1-c1nc2ccccc2c2nc3ccccc3n12,8,-12,23,-10,/,/
CN1CCN(CC(=O)Nc2c(C(=O)C3CC3)oc3ccccc23)CC1,0,5,-6,11*,-4,-1
Cc1nn(-c2ccccc2)c(C)c1NC(=O)c1cccs1,-4,2,-4,12*,-6,-3
CCN1C(=O)[C@H]2[C@@H](c3ccc(C)cc3)N3C(=O)N(c4ccc(OC)cc4)C(=O)[C@@]3(Cc3ccc(Cl)cc3)[C@H]2C1=O,0,5,20,2,/,/
C=C(C)CSc1nc2sc(C)c(C)c2c(=O)n1C,/,2,/,3,/,/
COc1ccc([C@@H]2[C@@H]3C(=O)N(C(C)(C)C)C(=O)[C@@H]3[C@]3(Cc4ccccc4)C(=O)N(c4ccc(C)cc4)C(=O)N23)cc1,-3,3,22,0,/,/
Oc1ccc(CNc2cccc(F)c2)c2cccnc12,/,-6,/,-9,/,/
O=C1N(CCCO)CCC12CCC(c1ccccc1)CC2 (stereo unspecified),/,-2,/,1,/,/
COc1cc2c3cc1Oc1cc(ccc1O)C[C@@H]1c4c(cc(OC)c(O)c4Oc4ccc(cc4)C[C@@H]3N(C)CC2)CC[N+]1(C)C,/,10,/,13*,-3,-1
Cc1ccccc1NC(=O)CSc1nnc(-c2cc(-c3ccccc3)n[nH]2)n1N,/,1,/,-1,/,/
COC(=O)[C@]12C[C@H](CC(=O)N3CCC(c4ccccc4)CC3)C(=O)N(Cc3ccc4c(c3)OCO4)C1=C[C@H](COCc1ccccc1)O[C@@H]2C,/,4,/,5,/,/
COc1ccccc1NS(=O)(=O)c1ccc(NN=C2CCCCC2)c([N+](=O)[O-])c1,-21,7,25,11*,5,6
COc1ccc(/C=N/NC(N)=S)cc1OC(=O)c1ccccc1,13,-6,2,3,/,/
SMILES,H9c2 protect,PLCb3 inh,FAS TE block,PLC-gamma1 inh,PLCgamma1 ctr,PLCbeta3 conf
CCN(CC)S(=O)(=O)c1ccc(N/N=C/c2cc(OC)c(OC)cc2OC)nc1,3,-20,-9,-16,/,/
COC(=O)[C@H](C(C)C)N(Cc1cn(Cc2ccccc2)nn1)S(=O)(=O)c1ccc(F)cc1Br,/,3,/,4,/,/
COc1ccc(CNC(=O)C(C)Sc2ccc(S(=O)(=O)N3CCOCC3)cn2)cc1 (stereo unspecified),7,3,-1,1,/,/
C/C(=N\NC(=O)CN1CCCCC1)c1ccccc1O,5,-11,-2,-3,/,/
CC(=O)N1CC(C)Oc2ccc(S(=O)(=O)Nc3ccc(Cl)cn3)cc21 (stereo unspecified),-4,-3,-3,10*,-6,-4
Clc1cccc2sc(N3CCN(c4ccccc4)CC3)nc12,-8,3,33,11*,-2,1
CCOC(=O)N(NC(=O)C(O)(c1ccccc1)c1ccccc1)c1ccccc1,-3,8,-6,14*,-1,4
Clc1ccc2nc(C3CCCCC3)c(Cc3ccsc3)n2c1,-3,-27,1,-13,/,/
O=C(NCc1ccccc1)Nc1nnc([C@@H]2C[C@H](O)[C@@H](CO)O2)s1,-5,6,-10,15*,-6,1
Cc1ccc(S(=O)(=O)Cn2nnnc2C(c2ccccc2)N2CCN(c3ncccn3)CC2)cc1 (stereo unspecified),10,3,25,3,/,/
CN(C)c1ccc(/C=N/NC(=O)c2nonc2N)cc1[N+](=O)[O-],6,2,1,9.8*,-3,5
COCC(O)CSc1c([N+](=O)[O-])nc(C)n1Cc1ccc(OC)c([N+](=O)[O-])c1 (stereo unspecified),14,2,-2,10*,7,5
COc1ccc(C)cc1N(C(=O)c1ccccc1)c1nc2ccccc2s1,-2,1,19,5,/,/
CC(C)[C@H]1CN=C2N(CCNC(=O)CCC3CCCCC3)[C@H](Cc3ccc(O)cc3)CN21,-1,6,-9,18*,4,6
CN1CC=C(c2ccccc2)N(c2ccccc2)C1=O,/,12*,/,4,-7,-2
Cc1ccc(S(=O)(=O)NC2=C(N3CCN(c4ccccc4F)CC3)C(=O)c3ccccc3C2=O)cc1,-13,1,24,15*!,9.8*,8
Cc1ccc2c(c1)N(CCC(=O)NC1CC1)C(=O)C(C)O2 (stereo unspecified),-4,12*,-9,6,-3,-6
Cc1ccc(NC(=O)Cc2ccc(OC(F)F)cc2)c(S(=O)(=O)N2CCOCC2)c1,/,-5,/,-13,/,/
O=C(NCCc1nccs1)C1CCC(=O)N(Cc2cccc(C(F)(F)F)c2)C1 (stereo unspecified),2,4,0,13*,-6,-1
C=CCNc1cccc2c1S(=O)(=O)N[C@@H](C)CO2,/,0,/,2,/,/
